Rin1 Abl inh – human Rin1-Abl interaction inhibition | P00519+Q13671 | inhibition, % at 7.35 µM | TR-FRET Rin1/Abl binding, biochemical | 360,000 tested, 0.4% active | AID 588664; in the data active means inhibition above about 5%, passing the limit was not always enough
UHRF1 MBD2 ctr – human UHRF1 methylated DNA binding inhibitors; 370,000 tested, 0.75% active; UHRF1 binding to methylated oligo, TR-FRET; AID 687016; inhibition, % at 4.4 µM; in the data active means inhibition above about 21%;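 further: UHRF1 SRA domain binding a hemimethylated CpG hairpin DNA probe; 0% = median of test compound wells and 100% = reference inhibitor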
MBD2 inh – MBD2-methylated oligo binding inhibition; 370,000 tested, 0.31% active; inhibition, % at 4.4 µM; TR-FRET, MBD2 binding to methylated oligonucleotide; AID 686964; Q9UBB5; in the data active means inhibition above about 13%
KLK7 zymogen act – activates the human kallikrein-7 zymogen; P49862; activation, % at 7 µM; purified proKLK7, EDANS-DABCYL substrate fluorescence; 100% is mature enzyme control, 0% vehicle; AID 652039; 370,000 tested, 0.9% active;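 active means activation above the mean of all tested compounds plus 3 SD, computed per campaign excluding outliers beyond control limits, cut at about 13% in these data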
LEDGF integ inh – blocks HIV-1 LEDGF/p75-dependent DNA integration; AID 743269; 370,000 tested, 0.64% active; inhibition, % at 3.7 µM; TR-FRET IN-LEDGF/p75 DNA integration, Eu/Cy5;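 active means inhibition above the screen-wide mean plus 3 SD, cut at about 13% in these data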;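 further: signal is the Cy5 over europium emission ratio at 671 and 618 nm; 0% = plate median of compound wells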
Neddylation inh – blocks human cullin neddylation. P61081+Q13564. calls only at 25 µM. TR-FRET cullin neddylation, biochemical. 360,000 tested, 0.58% active. AID 651699; in the data active means inhibition above about 36%
Active calls of the source: *; i = inactive; · = not tested or not shown; + = active, no number. Most compounds without a hit are left out; they make up all but 3.1% or so of the library.

SMILES	Rin1 Abl inh	UHRF1 MBD2 ctr	MBD2 inh	KLK7 zymogen act	LEDGF integ inh	Neddylation inh
Cc1ccc(/C=N/NC(=O)c2c(C)nc3ccc(Cl)cn23)cc1	·	-3.0	-8.6	-0.1	4.2	·
CS(=O)(=O)c1cccc(C(=O)Nc2cccc(-c3nc4ccccc4[nH]3)c2)c1	-1.1	20.8*	2.9	0.4	2.0	i
COCN(C#N)c1nc(N(C)C)nc(N(C)C)n1	2.0	44.5*	-0.1	-0.1	1.7	i
Cc1cc(Nc2nn(C)c(N)c2C#N)ccc1F	-2.7	3.9	1.4	-0.3	-1.4	i
O=C1NN(c2ccc(Cl)cc2)C(=O)/C1=C\c1ccc(-c2cccc(C(=O)O)c2)o1	-1.5	28.0*	4.9	0.1	-0.3	i
CCOC(=O)C1=CCC(c2ccccc2)N(S(=O)(=O)c2ccc(C)cc2)[C@H]1CC (stereo partly drawn)	·	1.8	-2.4	0.7	-2.4	i
O=C(NCC1CC1)c1ccc(-n2ccnc2)c2ccoc12	1.7	24.8*	8.8	-0.1	10.4	i
Cc1cc(/C=C2\C(=N)N3N=C(S(C)(=O)=O)SC3=NC2=O)c(C)n1Cc1ccccc1	-2.5	-3.9	1.9	0.4	1.7	+
O=C(NNC(=O)C1CC(=O)N(Cc2ccccc2)C1)c1ccc(F)cc1 (stereo not drawn)	-1.3	-1.7	-0.8	-0.2	-0.5	i
COc1ccc(OC)c(/C=C2\S/C(=N/NC(=O)c3ccc4ccccc4c3)NC2=O)c1	-0.7	-4.9	0.2	-1.0	2.0	+
COc1cccc(C(=O)NCc2nnc(SCC(=O)Nc3nccs3)n2-c2ccccc2)c1	-2.3	95.5*	2.5	-1.0	0.9	i
COc1ccc(-c2cc(C(=O)Nc3cc(S(N)(=O)=O)ccc3C)c3ccccc3n2)cc1OC	-6.3	-0.2	6.6	-6.8	-1.4	i
Cc1ccc2ccc(C(Nc3cccc(C(F)(F)F)c3)c3cccnc3)c(O)c2n1 (stereo not drawn)	3.0	0.1	-7.1	0.2	-7.2	+
COC(=O)[C@]12C[C@H](CC(=O)N3CCSCC3)C(=O)N(Cc3cccc4ccccc34)C1=C[C@H](C(C)C)O[C@@H]2C1CC1	·	0.8	-1.6	0.1	-1.6	·
COc1ccc(CC(=O)Nc2ccncc2Cl)cc1	-1.4	-1.8	-6.0	-0.1	0.2	i
COC(C)(C)[C@@H](O)COc1c2ccoc2cc2oc(=O)ccc12	0.8	-1.9	-3.6	0.5	-1.5	i
CCCNC(=O)c1cc2c(c(-c3cccc(-c4cc5ccccc5o4)c3)n1)[C@@H](CCO)N(C(=O)NC(C)C)C2	·	27.7*	-5.3	0.4	-4.4	i
CCCCCCN=C1CC(C)(C)CC(=O)/C1=C(/O)CCC	1.9	23.4*	1.6	0.8	6.0	i
CCOc1ccc(CN(C)Cc2cc(=O)oc3cc(C)c(Cl)cc23)cc1	1.3	-0.4	2.2	0.0	-5.7	i
O=S(=O)(c1ccccc1S(=O)(=O)N1CCCCC1)N1CCCCC1	-3.9	·	·	·	·	i
COc1cc(C2(c3ccc(O)c(OC)c3)C(=O)Nc3c(C)cc(Br)cc32)ccc1O	-1.0	31.1*	0.2	0.5	-2.9	i
Cc1ccc(Nc2nc3c([nH]2)c(=O)[nH]c(=O)n3C)cc1	-2.4	-2.3	2.1	0.2	44.9*	i
COc1ccccc1CNC(=O)CN(C)Cc1ccc(SC)cc1	1.7	0.8	2.5	-0.1	-5.0	i
c1cncc(-c2nnc(-c3cccs3)o2)c1	-3.2	-0.4	2.4	0.3	1.8	+
CC(C)N(C(=O)[C@H]1C[C@H](CC(=O)NCCCN(C)C)C(=O)N2CCc3c([nH]c4cc(CCC(=O)N(C)C)ccc34)[C@]12C)C(C)C	1.2	21.0*	4.9	1.8	5.4	i
COc1ccc(C2/C(=C(/O)c3ccc(C)cc3)C(=O)C(=O)N2CC2CCCO2)cc1OC (stereo not drawn)	-0.6	21.8*	5.5	0.0	1.0	i
CN(C)c1ccc(-c2nc3ccccc3c(=O)[nH]2)cc1	-5.9	17.9	12.1	0.1	-10.7	+

Bioassay records from PubChem.
